Screening data from PubChem.
Most compounds without a hit are left out; they make up all but 10% or so of the library.
Six1-Eya2 blk: Six1/Eya2 interaction inhibition. Q15475+O00167. AlphaScreen GST-Six1/His-Eya2 binding, biochemical; hits give low values. activity change, % (no concentration beside the values). 360,000 compounds, 0.56% hits; in the data active = activity change below about -65%; inconclusive = mostly about -30% to -63%; note: % is set by controls: 0 for no effect and ±100 for the full control effect
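Compounds are tested against tagged Six1 and Eya2 proteins bridged by glutathione donor and nickel acceptor beads; after a one-hour incubation at 37 °C without light, AlphaScreen emission is recorded.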
HP1b binding inh: blocks HP1-beta chromodomain binding to methylated histone tails; P83916; AlphaScreen HP1-beta / biotin-H3K9me3 peptide binding; Potency, µM (top dose mostly 114 µM), for inactives: at the highest dose activity change, negative = inhibition, usual class: inhibitors; 390,000 compounds, 0.56% hits; note: potency is the fitted concentration of half-maximal effect; nearly all actives have a fitted effect of over 70% in size
Target sequence (P83916 whole entry, looked up): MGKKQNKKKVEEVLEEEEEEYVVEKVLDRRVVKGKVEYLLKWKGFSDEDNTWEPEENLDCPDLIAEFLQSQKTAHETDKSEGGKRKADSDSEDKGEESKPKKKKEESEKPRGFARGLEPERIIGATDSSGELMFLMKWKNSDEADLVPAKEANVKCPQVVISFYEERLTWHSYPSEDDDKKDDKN
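AlphaScreen: HP1-beta (50 nM) preformed 30 min with biotin-H3(1-18)K9me3 peptide (50 nM) in PBS pH 7.4, 0.01% Tween-20. Compound added for 30 min at RT, then streptavidin donor/nickel chelate acceptor beads (10 ug/mL) for 30 min.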
CtBP-E1A blk: blocks the CtBP interaction with E1A; 340,000 compounds, 0.49% hits; AlphaScreen GST-E1A/His-CtBP binding, 1536-well; hits give low values; activity change, % (concentration not given with the values); in the data active = activity change below about -65%; inconclusive = mostly about -30% to -63%; note: % is set by controls: 0 for no effect and ±100 for the full control effect
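GST-E1A and His-tagged CtBP (125 nM each as 5X stock) were preincubated with pin-transferred compound for 2 h at 37 °C in the dark, then glutathione donor and nickel acceptor beads were added for 1 h before AlphaScreen reading.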
G9a inh: inhibitors of human histone lysine methyltransferase G9a; Q96KQ7; Potency, µM (doses to about 102 µM), without a hit: at the highest dose activity, negative = inhibition, most hits filed as inhibitors; G9a H3K9 monomethylation, AlphaScreen, 2 h; 350,000 compounds, 8.8% hits; note: potency is the fitted concentration of half-maximal effect; % is set by controls: 0 for no effect and ±100 for the full control effect; nearly all actives have a fitted effect of over 75% in size
Target sequence (Q96KQ7 913-1193 limits assumed): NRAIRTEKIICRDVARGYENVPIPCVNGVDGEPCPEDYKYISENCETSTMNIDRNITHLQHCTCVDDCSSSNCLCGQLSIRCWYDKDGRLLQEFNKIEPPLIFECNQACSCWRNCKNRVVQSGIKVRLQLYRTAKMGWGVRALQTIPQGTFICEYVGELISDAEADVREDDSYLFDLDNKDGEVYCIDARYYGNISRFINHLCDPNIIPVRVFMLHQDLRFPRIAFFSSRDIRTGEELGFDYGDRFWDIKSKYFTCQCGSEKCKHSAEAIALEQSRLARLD
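G9a (20 nM) preincubated 15 min RT with compounds, then 500 nM biotinylated H3K9 peptide and 20 uM SAM added; 2 h RT reaction. Monomethyl-H3K9 product detected by AlphaScreen with anti-H3K9me1 antibody, streptavidin donor and anti-rabbit IgG acceptor beads.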
JMJD2A Tudor inh: JMJD2A Tudor domain (human) inhibition; O75164; AlphaScreen JMJD2A-Tudor / H3K4me3 peptide binding; Potency, µM (top dose mostly 114 µM), without a hit: at the highest dose activity change, negative = inhibition, usual class: inhibitors; 390,000 compounds, 4.4% hits; note: potency is the fitted concentration of half-maximal effect; % is set by controls: 0 for no effect and ±100 for the full control effect; nearly all actives have a fitted effect of over 50% in size
BAZ2B inh: BAZ2B (human) inhibition | 360,000 compounds, 4.4% hits | Potency, µM (highest dose often 114 µM), inactives show top-dose activity change, negative = inhibition, actives largely listed as inhibitors | AID 504333 | Q9UIF8 | AlphaScreen BAZ2B-H3K14Ac peptide displacement; note: potency is the fitted concentration of half-maximal effect; % is set by controls: 0 for no effect and ±100 for the full control effect; nearly all actives have a fitted effect of over 60% in size
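Protein-peptide AlphaScreen: BAZ2B 50 nM, b-H3K14Ac 50 nM, 1x PBS pH 7.4 + 0.01% Tween-20. Preincubation 30 min RT; cpd 30 min RT (top 110 uM); beads 20 min RT, light-protected.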
An asterisk follows results filed as active; u = inconclusive; x = no result given; [ ] = remark or other dose. Unless noted, calls come from the whole dose curve; as a rule, active = well fitted inhibition curve with a large enough effect; inconclusive = small, poorly fitted or top-dose-only effect; inactive = no such curve, though single readings can be large or run the other way.

SMILES	Six1-Eya2 blk	HP1b binding inh	CtBP-E1A blk	G9a inh	JMJD2A Tudor inh	BAZ2B inh
Cc1ccnc(NC(=O)C2CC(=O)N(c3ccc4c(c3)OCCO4)C2)c1 (centres undefined)	-12	14%	-15	19%	-14%	79µM*
COc1ccc(N2CC(C)Cn3c2nc2c3c(=O)n(CCc3ccccc3)c(=O)n2C)cc1 (centres undefined)	10	25%	6	3.2µM*	-3%	0%
COc1ccc(OC)c(-n2c(=S)[nH]c3c(sc(=S)n3-c3ccccc3C)c2=O)c1	2	-22%	0	31%[59 µM]	89µM*	u
COc1ccc(S(=O)(=O)Nc2c(C(=O)O)[nH]c3ccccc23)cc1	0	72%	2	45µM*	-27%	-18%
O=C(CSc1nc(C2CC2)nc2ccccc12)Nc1ccccc1	-5	12%	-14	21%[59 µM]	-9%	1%
COc1ccc(-c2nc3c(Cl)cc(C(F)(F)F)cn3c2Cc2ccsc2)cc1OC	2	x	-1	x	x	x
COCCCNC(=O)c1ccc2c(=O)n(Cc3ccc(Cl)cc3)c(=S)[nH]c2c1	9	52%	x	-4%	-14%	2%
COc1ccccc1N=Nc1c(C)n[nH]c1C	-1	16%	-5	7%	-10%	-17%
COc1ccc(C2=Nn3c(nnc3-c3cccc(OC)c3OC)SC2)cc1	x	x	x	x	-24%	x
COc1ccc(-c2cc(OC(=O)c3cccc(C)c3)c3c(C)oc(C)c3c(=O)c2)cc1	x	26%	x	7.9µM*	u	u
CCOc1ccc(C2C(C(=O)c3ccco3)=C(O)C(=O)N2CCCn2ccnc2)cc1OC (centres undefined)	1	19%	-1	x	-26%	50µM*
O=c1cc(CN2CCN(c3ccc(O)cc3)CC2)nc2scc(-c3ccccc3)n12	-3	u	3	10µM*	-35%	-30%
O=C(c1cc(-c2ccc(Br)cc2)n[nH]1)N1CCN(S(=O)(=O)c2ccc(Cl)s2)CC1	x	-1%	x	9%[59 µM]	-23%	2%
Cc1cc(NC(=O)c2ccc(Cn3cc([N+](=O)[O-])cn3)o2)no1	1	31%	1	-13%	-16%	-11%
O=C(O)CCCC(=O)Nc1ccc(N=Nc2ccccc2)cc1	-7	20%	x	-29%	-29%	-6%
COc1ccccc1CN1CCN(C(=O)c2ccncc2)CC1	11	u	1	u	7.9µM*	25µM*
COc1ccc(OCC(=O)Nc2ccc3c(c2)nc(CCN2CCOCC2)n3C)cc1	1	16%	-1	56µM*	-20%	0%
O=C(O)CCc1ccc(S(=O)(=O)Nc2cc(C(F)(F)F)ccc2N2CCCC2)cc1	1	2%	-1	28µM*	u	79µM*
CC(C)[C@@H]1NC(=O)c2cc([N+](=O)[O-])cc(I)c2NCC[C@@H](C(N)=O)NC(=O)[C@H](CO)NC1=O	x	x	x	13µM*	x	u
COCCNc1ncnc2ccc(-c3ccc(C(=O)N(C)C)cc3)cc12	x	x	x	16%[0.501 µM]	x	x
Cc1ccccc1C(=O)NC1(C(F)(F)F)C(=O)Nc2c1c(=O)[nH]c(=O)n2CCc1ccccc1 (centres undefined)	x	15%	x	2%[59 µM]	4%	5%
CN(C1CCS(=O)(=O)C1)S(=O)C12CC3CC(CC(C3)C1)C2 (centres undefined)	9	49%	3	11µM*	-20%	-1%
CN(Cc1ccco1)C(=O)CCc1nc2sc3c(c2c(=O)[nH]1)CCCC3	-2	-2%	-12	79µM*	u	u
O=[N+]([O-])c1ccc2c(c1N1CCCCC1)=NC1(CCCCC1)[N+]=2[O-]	-6	40µM*	-12	50µM*	u	35µM*
COc1ccc(NC(=O)Nc2ccc(F)cc2)c(C)c1	1	-6%	x	-12%	-25%	-21%
SMILES	Six1-Eya2 blk	HP1b binding inh	CtBP-E1A blk	G9a inh	JMJD2A Tudor inh	BAZ2B inh
CC(=O)Nc1cccc(-c2ccnc3c2CC(C(=O)Nc2cccc(Oc4ccccc4)c2)O3)c1 (centres undefined)	-14	x	-11	x	x	x
CN1CCN(C(=S)C(=O)NCc2ccccc2)CC1	7	18%	5	6%	-21%	-9%
O=C(NCCN1CCCC1)c1ccc(Cn2c(=S)[nH]c3ccc(Br)cc3c2=O)cc1	-6	12%	-14	50µM*	-32%	-19%
Cc1ccc(C(=O)NCCCNC(=O)c2ccc(C)nc2)cc1	1	0%	-1	10%	-11%	1%
O=C1NC(=Nc2ccccc2)S/C1=C\C=C\c1ccco1	u	u	-10	u	50µM*	25µM*
CCOc1ccc(CNC(=O)c2ccc3nc(N4CCOCC4)sc3c2)cc1	3	57%	4	-5%	1%	-21%
O=C(CSc1n[nH]c(-c2ccc(Br)cc2)n1)NC1CCCC1	-6	41%	-1	x	3%	x
COc1cc2c(cc1OC)CN(C(=O)c1oc3ccccc3c1C)CC2	-1	-18%	-8	7%	-32%	u
Cc1cc(C)n2nc(C(=O)NNC(=O)c3ccc(Cl)cc3)nc2n1	4	29%	1	u	-20%	89µM*
CCn1ccc(C(=O)NC2C(=O)N3C(C(=O)O)=C(C)CSC23)n1 (centres undefined)	1	38%	-2	22µM*	-7%	u
CN1CCc2c(sc3nc(SCC(=O)NCc4ccco4)n(-c4ccccc4)c(=O)c23)C1	-5	40%	x	45µM*	-14%	u
COC(=O)CC1C(=O)NCCN1C(=O)CSc1nc2ccc([N+](=O)[O-])cc2s1 (centres undefined)	-9	21%	10	-9%	-21%	0%
C[C@@]12C(=O)N(c3cccc(F)c3)C(=O)N1[C@@H]1c3ccccc3OC[C@@H]1[C@H]2c1ccccc1	-2	32%	-2	x	-21%	x
O=C(O)c1cccc(CN2C(=O)SC(Nc3cccc4ccccc34)C2=O)c1 (centres undefined)	1	25%	-6	50µM*	-19%	u
COc1ccc(N(C(=O)COc2c(C)cccc2C)S(=O)(=O)c2ccc(Cl)cc2)cc1	x	32%	x	6%[59 µM]	-21%	2%
CCN(CCCNC(=O)c1nn(-c2ccc(OC)c(Cl)c2)c(=O)c2c1c1ccccc1n2C)c1cccc(C)c1	x	12%	x	-59%[59 µM]	-18%	x
CC(=O)Nc1nc2c(s1)CCc1ccccc1-2	-6	5%[57 µM]	x	0%[59 µM]	-27%	-30%
O=C(NC(=S)NC1CCCc2ccccc21)c1ccc(F)cc1 (centres undefined)	-18	-12%	3	-22%	79µM*	u
